Each molecule was assayed against T1, Proteasome subunit beta (Trypanosoma cruzi) (UniProt O96673) (assay: Trypanosoma cruzi proteasome chymotrypsin-like activity (TcProtChymo) assay.). Conditions: 9.37 µM.
T1 sequence (whole entry): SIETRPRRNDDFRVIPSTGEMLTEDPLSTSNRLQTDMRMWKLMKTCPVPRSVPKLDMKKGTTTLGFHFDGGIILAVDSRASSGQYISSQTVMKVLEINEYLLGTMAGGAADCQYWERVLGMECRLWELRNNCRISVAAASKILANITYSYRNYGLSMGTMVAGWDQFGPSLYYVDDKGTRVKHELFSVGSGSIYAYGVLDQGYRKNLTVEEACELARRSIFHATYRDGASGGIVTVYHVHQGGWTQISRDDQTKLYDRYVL
Format: functional
Parameters: scale not given: in the data most compounds retested in dose-response had high values

Row | SMILES | Percent Effect [%]
1 | CN1CC(=O)N(c2cnn(C)c2)CC12CCN(Cc1ccccc1)C2 (centres undefined) | 4.02
2 | NC(=O)C(CNC(=O)Cc1ccc(F)cc1)Cc1ccc(F)cc1 (centres undefined) | 11.4
3 | O=C(N1CCOCC1)N1CCc2ncnc(NC3CC3)c2CC1 | 19.2
4 | Cn1cccc1C(=O)N1CCn2cc(CNC(=O)CC3CC3)nc2C1 | 6.61
5 | Clc1cc(CN2CCCC2Cn2cncn2)c2ncccc2c1 (centres undefined) | 3.95
6 | CCc1nnc2n1CCN(Cc1csc(-c3cnn(C)c3)n1)C2 | 18.6
7 | COc1ccc(C(CNC(=O)Nc2cn[nH]c2)N2CCOCC2)cc1 (centres undefined) | 15
8 | Cc1nn(C)c(C)c1C1CCCN1CC(=O)Nc1ccncc1 (centres undefined) | -2.88
9 | Cc1nn(C)c(N(C)C)c1CNC1CCc2c(F)cccc21 (centres undefined) | 17
10 | Cc1ccccc1C(=O)CN1C(=O)c2ccccc2CS1(=O)=O | 12.8
11 | CS(=O)(=O)N1CCC(C(=O)NC(Cc2ccsc2)c2ccccn2)CC1 (centres undefined) | 4.84
12 | COc1cccc(Cc2nnc(SC3CCOC3=O)o2)c1 (centres undefined) | 5.41
13 | Cc1ccc(N2CCC3(CC2)CC(OCC(=O)N(C)C)CO3)nn1 (centres undefined) | 14.9
14 | CC(NC(=O)NCc1cccnc1N1CCCCC1)c1nccs1 (centres undefined) | 1.01
15 | CCc1ccc(NS(=O)(=O)CC2=NC(=O)n3cccc3C2=O)cc1 | 6.1
16 | c1ncn(CC2CCCN(Cc3nc(C4CC4)no3)C2)n1 (centres undefined) | -3.36
17 | N#Cc1ccc(C(=O)N2CCC3(CC2)C(=O)Nc2ccccc23)cn1 | 9.87
18 | Cc1ccc(-c2nc(CNCCn3cccn3)cs2)o1 | 8.19
19 | Cc1cnc2n(c1=O)CC(C(=O)Nc1ccccc1Cl)CS2 (centres undefined) | 5.68
20 | CCn1c(N)nc2cc(C(=O)NCCc3ccccc3C)cnc21 | 22.7

Row | SMILES | Percent Effect [%]
21 | O=C(NCCCN1CCCC1)c1n[nH]c(=O)c2ccccc12 | 5.74
22 | Cc1nc(CN2CCCC(NCCOCC(F)(F)F)C2)no1 (centres undefined) | 4.18
23 | O=C1C[C@H]2[C@@H](CCN2C(=O)c2ccccc2)N1CCN1CCOCC1 | 2.48
24 | CC(C)Oc1ncccc1CNC(=O)N1CCC(C(N)=O)C1 (centres undefined) | 2
25 | CNc1nc2c(c(C(=O)N3CCCC3)n1)CN(Cc1nccn1C)CC2 | 19.4
26 | CC(C)NC(=O)c1sccc1N(C)S(=O)(=O)c1ccc(Cl)cc1 | 13.1
27 | COc1nn(C)c2c1CCCN(C(=O)c1ccccc1)C2 | -1.27
28 | COCC(=O)N1CC[C@@H]2O[C@H](COCc3ccncc3)CC[C@@H]21 | 16.6
29 | Fc1ccc(-c2cnc(CN3CCCC3Cn3cccn3)o2)cc1 (centres undefined) | 12.7
30 | O=C(C1CC=CC1)N1CCc2c(COCc3ccncc3)cncc2C1 | 29.9
31 | O=C(NCC(F)(F)F)NC1CCCc2c1cnn2CCO (centres undefined) | 12.4
32 | O=C(CCOc1ccccc1)N1CCC(Nc2cccnn2)CC1 | 5.5
33 | Cc1cc(CN2CCN(c3ccc4nncn4n3)C(C)C2)no1 (centres undefined) | 11.2
34 | Cc1n[nH]c(C)c1C1COCCN1C(=O)Cc1cccc(F)c1 (centres undefined) | 2.13
35 | CCC(C)(NCC(=O)Nc1ccccc1)c1nc(C)cs1 (centres undefined) | -0.772
36 | Cc1ccc(-c2nnc(CN3CCc4cnc(C)nc4C3)o2)cc1 | 10.4
37 | Cc1cccc2c1OCCC2NCc1c(C)nn(C)c1N(C)C (centres undefined) | 16.9
38 | CC(C#N)CSc1ccccc1NCC(=O)NCc1ccccc1 (centres undefined) | 11.7
39 | O=C(Cn1cc(I)cn1)N1CCCC1 | 7.02
